Only some compounds are listed: those with a hit (about 6.9% of all), similar ones and a draw of the others.
MPTP inh – inhibitors of mitochondrial permeability transition pore; isolated mouse mitochondria, Ca2+ swelling absorbance, 30 min; AID 602449; 360,000 compounds, 1.4% hits; inhibition, % at 10 µM;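 active = inhibition of 50% or more, scaled per plate between neutral and stimulator controls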;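 also: 0% = DMSO wells given calcium and 100% = 1 mM EGTA wells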
SKKanGAS inh – inhibitors of SKKanGAS S. pyogenes growth in kanamycin (SK-promoter or general growth effect). BacTiter-Glo, 6 h. 300,000 compounds, 1.3% hits. inhibition, % at 7.5 µM;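 active = mean replicate score, as percent of positive control median, at least 50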;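 also: strain carries kanamycin resistance gene driven by streptokinase promoter and grows in 40 µg/ml kanamycin; loss of luminescence reflects streptokinase promoter inhibition or plain growth inhibition; 0% = median of DMSO wells and 100% = positive control at its reference dose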
CSC inhib – cancer stem cell inhibition; cancer stem cell-like cells viability, luminescence; inhibition, % at 7.5 µM; 300,000 compounds, 1.1% hits; AID 2717; in the data active = inhibition above about 75%; tested in HMLE shEcad cells
Beta cell apopt – blocks beta cell apoptosis; INS-1E cytokine-induced death, ATP luminescence, 48 h; percent of positive-control rescue, neutral wells zero; protection from apoptosis, % (test concentration not listed); 300,000 compounds, 0.8% hits; AID 435005;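 active = Every replicate reaches about 75%, or at least half do and their mean reaches it too, limit read from the data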;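 also: 0% = cytokine-treated negative control wells and 100% = positive control rescue; higher means more ATP so stronger rescue from cytokine killing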
GRIN3A LBD mod – NR3A (human) ligand-binding domain modulation | NR3A LBD differential scanning fluorimetry, Tm shift; 0% = protein alone, 100% = glycine-bound protein | Tm shift relative to glycine control, % at 25 µM | 340,000 compounds, 2.5% hits | AID 1259313;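 active = melting temperature shift of at least 10% of the positive control shift, at one fixed dose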
Mdm2 MdmX PPI – inhibitors of human Mdm2/MdmX interaction. SaOS-2 split-luciferase Mdm2/MdmX complementation, luminescence. AID 485346. O15151+Q00987. 330,000 compounds, 3% hits. inhibition, % at 8 µM;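 active = inhibition of at least 50% at 8 µM in the primary screen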
Target sequence (O15151 whole entry, looked up): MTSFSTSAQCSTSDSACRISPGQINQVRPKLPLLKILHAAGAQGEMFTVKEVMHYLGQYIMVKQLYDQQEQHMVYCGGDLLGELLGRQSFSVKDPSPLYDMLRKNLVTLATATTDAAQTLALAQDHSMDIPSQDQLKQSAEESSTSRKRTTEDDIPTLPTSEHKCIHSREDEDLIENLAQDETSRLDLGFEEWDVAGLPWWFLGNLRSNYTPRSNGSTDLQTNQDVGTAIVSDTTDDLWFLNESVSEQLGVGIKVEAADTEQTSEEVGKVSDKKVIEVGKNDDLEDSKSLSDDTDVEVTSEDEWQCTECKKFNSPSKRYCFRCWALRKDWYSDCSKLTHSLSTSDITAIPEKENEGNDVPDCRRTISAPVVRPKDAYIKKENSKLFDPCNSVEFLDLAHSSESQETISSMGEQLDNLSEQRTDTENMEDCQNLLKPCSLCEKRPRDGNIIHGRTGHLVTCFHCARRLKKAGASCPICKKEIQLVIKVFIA
Target sequence (Q00987 whole entry, looked up): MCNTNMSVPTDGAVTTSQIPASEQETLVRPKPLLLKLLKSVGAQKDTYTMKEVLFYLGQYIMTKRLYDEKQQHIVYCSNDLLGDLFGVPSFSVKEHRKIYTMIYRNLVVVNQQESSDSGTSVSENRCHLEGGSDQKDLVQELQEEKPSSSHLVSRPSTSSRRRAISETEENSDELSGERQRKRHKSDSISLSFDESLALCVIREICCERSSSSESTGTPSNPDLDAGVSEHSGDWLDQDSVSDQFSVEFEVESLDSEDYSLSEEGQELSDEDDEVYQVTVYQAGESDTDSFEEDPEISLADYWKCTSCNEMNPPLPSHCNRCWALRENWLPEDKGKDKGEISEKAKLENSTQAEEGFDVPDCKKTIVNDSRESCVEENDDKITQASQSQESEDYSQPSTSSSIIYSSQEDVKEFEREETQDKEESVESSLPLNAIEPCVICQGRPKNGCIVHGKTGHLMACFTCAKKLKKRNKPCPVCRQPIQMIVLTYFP
Mdm2 MdmX conf – human Mdm2/MdmX binding inhibition, confirmed. luminescent assay. 10,000 compounds, 55% hits. inhibition, % at 8 µM. shares compounds with Mdm2 MdmX PPI; in the data active = inhibition above about 40%
Full FLuc ctr – full-length luciferase inhibition in Mdm2/MdmX counter-screen. shares compounds with Mdm2 MdmX PPI. SaOS-2 full-length luciferase counterscreen, luminescence. inhibition, % at 8 µM. 6,200 compounds, 77% hits. AID 504607;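 active = mean inhibition at 8 µM reaching about 37%, which flags the compound as non-specific, limit read from the data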;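 also: p53-null SaOS-2 cells with luciferase driven by a doxycycline-inducible promoter; compound on cells about two nights before reading with doxycycline added after day one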
Starred values were filed as active, the others as inactive; ! = a repeat was not active.

How did O=C(Nc1ccc(S(=O)(=O)N2CCOCC2)cc1)c1ccco1 do in these assays?
MPTP inh: -1; SKKanGAS inh: -1; CSC inhib: -6; Beta cell apopt: 2; GRIN3A LBD mod: 0; Mdm2 MdmX PPI: -14

What do the screens show for `COc1ccc(CNC(=O)c2c(N)n(CCCN3CCOCC3)c3nc4ccccc4nc23)cc1`?
MPTP inh: -3; SKKanGAS inh: 14; CSC inhib: 83*; Beta cell apopt: 42; GRIN3A LBD mod: -3; Mdm2 MdmX PPI: 56*; Mdm2 MdmX conf: 26

What do the screens show for `Cc1cc(NC(=O)CSc2nnc(-c3ccccc3)c(-c3ccccc3)n2)no1`?
MPTP inh: 2; SKKanGAS inh: 15; CSC inhib: 48; Beta cell apopt: -6; GRIN3A LBD mod: 1; Mdm2 MdmX PPI: 53*; Mdm2 MdmX conf: 56*; Full FLuc ctr: 47*

What do the screens show for `Cc1[nH]c2ccccc2c1CCCO`?
SKKanGAS inh: 0; CSC inhib: 19; Beta cell apopt: -4; GRIN3A LBD mod: 1

What do the screens show for `COc1ccc([N+](=O)[O-])c(S(=O)(=O)c2ccc(Cl)cc2)n1`?
MPTP inh: 7; SKKanGAS inh: 0; CSC inhib: 39; Beta cell apopt: 83*; GRIN3A LBD mod: -2; Mdm2 MdmX PPI: 97*; Mdm2 MdmX conf: 95*; Full FLuc ctr: 52*

What do the screens show for `CC(=O)Nc1ccc(SCC(=O)c2cc(C)n(Cc3cccs3)c2C)cc1`?
MPTP inh: -1; SKKanGAS inh: 4; CSC inhib: 106*; Beta cell apopt: 1; GRIN3A LBD mod: -24; Mdm2 MdmX PPI: 74*; Mdm2 MdmX conf: -2

Results for O=C1CN(C(=O)c2cccc(Br)c2)c2ccccc2N1 ?
MPTP inh: -3; SKKanGAS inh: 7; CSC inhib: 35; Beta cell apopt: 1; GRIN3A LBD mod: -1; Mdm2 MdmX PPI: 53*; Mdm2 MdmX conf: 62*; Full FLuc ctr: 52*

How did O=C(CN1C(=O)c2ccccc2S1(=O)=O)Nc1ncc(Cl)cc1Cl do in these assays?
MPTP inh: -1; CSC inhib: -8; Beta cell apopt: 2; GRIN3A LBD mod: -1; Mdm2 MdmX PPI: 84*; Mdm2 MdmX conf: 70*; Full FLuc ctr: 64*

What do the screens show for `COCCn1c(C)cc(C(=O)COC(=O)c2ccccc2Br)c1C`?
MPTP inh: 0; SKKanGAS inh: 4; CSC inhib: -7; Beta cell apopt: 2; GRIN3A LBD mod: -2; Mdm2 MdmX PPI: 80*; Mdm2 MdmX conf: 93*; Full FLuc ctr: 74*

How did Cc1ccccc1NC(=S)NCc1ccc2[nH]c3c(c2c1)CCCC3 do in these assays?
MPTP inh: 1; SKKanGAS inh: 9; CSC inhib: 23; GRIN3A LBD mod: 3; Mdm2 MdmX PPI: 65*; Mdm2 MdmX conf: 32

What do the screens show for `COc1cc(OC)c2c(-c3cccc(-c4sccc4C(C)=O)c3)cc(=O)oc2c1`?
MPTP inh: 0; GRIN3A LBD mod: -1; Mdm2 MdmX PPI: 72*; Mdm2 MdmX conf: 55*; Full FLuc ctr: 55*

Results for O=c1cc(CN2CCN(c3ccccc3)CC2)c2cc(O)c(-c3ccccc3)cc2o1 ?
MPTP inh: 2; SKKanGAS inh: 16; CSC inhib: -2; Beta cell apopt: 17; GRIN3A LBD mod: 3; Mdm2 MdmX PPI: 73*; Mdm2 MdmX conf: 10

What do the screens show for `O=C(CCCOc1ccccc1)Nc1ccc(S(=O)(=O)N2CCOCC2)cc1`?
MPTP inh: 1; SKKanGAS inh: -3; CSC inhib: -7; Beta cell apopt: -8; GRIN3A LBD mod: 0; Mdm2 MdmX PPI: 27

How did CC(NC(=O)C1CCN(C(=O)Nc2ccccc2)CC1)c1ccccc1 (stereo not given) do in these assays?
MPTP inh: 2; SKKanGAS inh: -12; CSC inhib: 10; Beta cell apopt: -3; GRIN3A LBD mod: 2; Mdm2 MdmX PPI: 17

How did Cc1ccc(CSCC(=O)N/N=C/c2sccc2C)cc1 do in these assays?
MPTP inh: 0; SKKanGAS inh: 1; Beta cell apopt: -4; GRIN3A LBD mod: 0; Mdm2 MdmX PPI: 20

How did CC(C)C[C@H](NC(=O)c1nc[nH]c1C(=O)NCC(=O)OCc1ccccc1)C(=O)OCc1ccccc1 do in these assays?
MPTP inh: 1; SKKanGAS inh: 27; CSC inhib: -2; Beta cell apopt: -6; GRIN3A LBD mod: -14; Mdm2 MdmX PPI: 1

Results for Cc1ccc(Nc2cc(C)nc(-c3ccccc3O)n2)cc1 ?
MPTP inh: 29; SKKanGAS inh: 17; CSC inhib: 74; Beta cell apopt: 10; GRIN3A LBD mod: 7; Mdm2 MdmX PPI: -48

Results for CCOc1ccc(C(C(=O)NCC2CCCO2)N(C(=O)c2snc(C(N)=O)c2N)c2ccc3c(c2)OCCO3)cc1 (stereo not given) ?
MPTP inh: 0; SKKanGAS inh: -2; CSC inhib: -1; Beta cell apopt: -7; GRIN3A LBD mod: -2; Mdm2 MdmX PPI: 20

How did COc1cc(NS(=O)(=O)c2cc(NC(C)=O)ccc2OC)c(OC)cc1NC(=O)c1ccccc1 do in these assays?
MPTP inh: -1; GRIN3A LBD mod: 0

How did CCC(CC)C(C(=O)NCc1ccccc1)N(C)Cc1ccc(Cl)c(Cl)c1 (stereo not given) do in these assays?
MPTP inh: 24

What do the screens show for `COc1ccc(CN2CC(C(N)=O)Oc3ccccc32)cc1F` (stereo not given)?
MPTP inh: 0; SKKanGAS inh: -4; CSC inhib: -8; Beta cell apopt: -3; GRIN3A LBD mod: 2; Mdm2 MdmX PPI: 10

How did O=C(CN1CCN(S(=O)(=O)N2CCCCCC2)CC1)Nc1ccc(Br)cc1 do in these assays?
MPTP inh: -1; SKKanGAS inh: -5; CSC inhib: 13; Beta cell apopt: -1; GRIN3A LBD mod: -9; Mdm2 MdmX PPI: 24

What do the screens show for `O=C(Nc1ccc2cn[nH]c2c1)c1c(Cl)cccc1Cl`?
MPTP inh: -1; SKKanGAS inh: 10; CSC inhib: -8; GRIN3A LBD mod: 1; Mdm2 MdmX PPI: -1

Results for Cc1sc(NC(=O)c2cc(-c3ccc(Cl)cc3)nc3ccccc23)c(C(N)=O)c1C ?
MPTP inh: 1; SKKanGAS inh: -9; CSC inhib: 47; Beta cell apopt: 57; GRIN3A LBD mod: -2; Mdm2 MdmX PPI: 73*; Mdm2 MdmX conf: 40; Full FLuc ctr: 76*

Screening results deposited in PubChem BioAssay by several laboratories.
